How the values were obtained:
Details in all cases: concentration: 10 µM; 24 h
HCC1569 [1] = experiment: H1.0 immunofluorescence intensity relative to DMSO (% of DMSO); higher = stronger H1.0 induction
How it was run: (§1)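 HCC1569 and TDF cells (800 per well, 384-well plates, RPMI with 10% FBS) were treated with compounds at 10 µM for 24 h at 37 °C, in triplicate. Cells were fixed in 3.7% formaldehyde and stained with a rabbit anti-H1.0 antibody, an AlexaFluor 647 secondary and DAPI; six fields per well were imaged at ×10. H1.0 nuclear intensity or cell number is expressed as percent of the plate DMSO control, taking the median of replicates. HCC1569 values were smoothed for positional effects.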

TDF [2] = experiment: as above
How it was run: as §1

HCC1569 [3] = experiment: cell number relative to DMSO (% of DMSO); higher = more cells (less growth inhibition / toxicity)
How it was run: as §1

TDF [4] = experiment: as above
How it was run: as §1

TDF [5] = experiment: H1.0 immunofluorescence intensity relative to DMSO (% of DMSO); higher = stronger H1.0 induction, active = 120 or more
How it was run: as §1

HCC1569 [6] = experiment: H1.0 immunofluorescence intensity relative to DMSO (% of DMSO); higher = stronger H1.0 induction, active = 140 or more
How it was run: as §1
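For H1.0 immunofluorescence intensity relative to DMSO in this document: TDF is a line of transformed human dermal fibroblasts of mesenchymal origin.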
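For cell number relative to DMSO in this document: TDF denotes transformed human dermal fibroblasts of mesenchymal origin.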

SMILES | H1.0 immunofluorescence intensity (HCC1569 [1]) | H1.0 immunofluorescence intensity (TDF [2]) | cell number (HCC1569 [3]) | cell number (TDF [4]) | H1.0 immunofluorescence intensity (TDF [5]) | H1.0 immunofluorescence intensity (HCC1569 [6])
CC(=O)N[C@@H](CS)C(N)=O | 103 (inactive) | 96.2 (inactive) | 109 | 93.6 |  | 
Nc1ccc(O)c(C(=O)O)c1 [5-Aminosalicylic acid] |  |  | 107 | 103 |  | 
NC(=O)c1nnn(Cc2cc(Cl)c(C(=O)c3ccc(Cl)cc3)c(Cl)c2)c1N |  |  | 75 | 73.8 | 95.5 (inactive) | 151 (active)
N#Cc1c(-c2ccccc2)no[n+]1[O-] [4-Phenyl-3-furoxancarbonitrile] |  |  | 64.2 | 93.3 | 93.2 (inactive) | 122 (inactive)
COc1ccc(CN(CCN(C)C)c2ccccn2)cc1.O=C(O)C=CC(=O)O [Mepyramine maleate] |  |  | 106 | 94.8 | 92.3 (inactive) | 100 (inactive)
CC(C)C1NC(=O)C(CCCCN)NC(=O)C(Cc2c[nH]c3ccccc23)NC(=O)C(Cc2ccc(O)cc2)NC(=O)C(C)N(C)C(=O)C(Cc2ccccc2)NC1=O (centres undefined) [Seglitide] |  |  | 89.8 | 98.2 | 102 (inactive) | 152 (active)
COc1ccc2c(c1OC)C(=O)OC2C1c2c(cc3c(c2OC)OCO3)CCN1C.Cl (centres undefined) [Noscapine hydrchloride] |  |  | 102 | 93.7 | 97.1 (inactive) | 96.5 (inactive)
COc1cc(NS(=O)(=O)c2ccc(N)cc2)nc(OC)n1 [Sulfadimethoxine] |  |  | 103 | 109 | 96.7 (inactive) | 92.3 (inactive)
CCCCCC(O)C=CC1C(O)CC(O)C1CC(=O)CCC(=O)O (centres undefined) [2,3-Dinor-6-keto-prostaglandin F1a] |  |  | 103 | 114 | 88.8 (inactive) | 101 (inactive)

— the supplement of paper PMC7156485
